Sm TGR block = inhibitors of Schistosoma mansoni thioredoxin glutathione reductase. Q962Y6. purified TGR, DTNB reduction, TNB absorbance 405 nm. Potency, µM (doses to about 114 µM), for inactives: at the highest dose activity change, negative = inhibition, usual class: inhibitors. 360,000 tested, 3% active; note: potency is the fitted concentration of half-maximal effect; nearly all actives have a fitted effect of over 60% in size
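Kinetic colorimetric format: TGR-catalysed, NADPH-driven DTNB reduction monitored via TNB absorbance. Enzyme dispensed at 20 nM; compound exposure 15 min at room temperature before reaction start.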
FMDV antiviral = antivirals against foot and mouth disease virus; FMDV antiviral cell-based qHTS; AID 1159524; Potency, µM (top dose mostly 57.9 µM), for inactives: top-dose activity change, negative = inhibition, most hits filed as inhibitors; 410,000 tested, 1.2% active; calls by dose curve; tested in HEK293T cells; note: read-out not given here; potency is the fitted concentration of half-maximal effect; nearly all actives have a fitted effect of over 45% in size
HCMV inh = inhibitors of human cytomegalovirus | HFF cells, HCMV-luciferase reporter, 72 h; stronger effect = lower value | activity change, negative = inhibition, % at 57.5 µM | 410,000 tested, 4.5% active | AID 1259415; in the data active = activity change below about -60%; inconclusive = no clear call, values can overlap the other calls; inactive = above about -39%
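After 16 h attachment at 37C, HFF cells received test compound and HCMV-luciferase (1 PFU/cell); reporter luminescence read 72 h later, data normalized against buffer-only and known inhibitor Salinomycin.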
Giardia FBPA inh = blocks Giardia fructose-bisphosphate aldolase activity | AID 2451 | purified Giardia FBPA | Potency, µM (highest dose often 59.6 µM), without a hit: top-dose activity, negative = inhibition, usual class: inhibitors | A8B2U2 | 290,000 tested, 0.71% active; note: potency is the fitted concentration of half-maximal effect; nearly all actives have a fitted effect of over 55% in size
Target sequence (A8B2U2 whole entry, looked up): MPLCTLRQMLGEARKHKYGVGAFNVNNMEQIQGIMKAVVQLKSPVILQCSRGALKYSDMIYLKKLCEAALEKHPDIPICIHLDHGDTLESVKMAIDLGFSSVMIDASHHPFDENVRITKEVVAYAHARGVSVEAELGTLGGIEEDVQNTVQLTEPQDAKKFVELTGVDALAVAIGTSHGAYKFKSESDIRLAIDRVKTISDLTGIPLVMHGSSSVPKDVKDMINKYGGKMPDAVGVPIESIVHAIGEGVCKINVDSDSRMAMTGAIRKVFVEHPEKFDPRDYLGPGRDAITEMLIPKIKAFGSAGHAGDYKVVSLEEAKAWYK
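40 nM FBPA preincubated 10 min at RT with compound (up to 57.5 uM final), then substrate plus GAPDH/TPI/NAD/arsenate coupling and diaphorase/resazurin added. Fluorescence read after 20 min at RT, 525/598 nm.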
TbPYK inhibitor = inhibitors of Trypanosoma brucei pyruvate kinase; Q57TT1; TbPYK enzyme, Kinase-Glo Plus ATP luminescence, 45 min; Potency, µM (series often up to 76.8 µM), without a hit: top-dose activity, negative = inhibition, actives largely listed as inhibitors; 410,000 tested, 0.12% active; AID 624173; note: potency is the fitted concentration of half-maximal effect; nearly all actives have a fitted effect of over 50% in size
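Activity of T. brucei pyruvate kinase was followed by Kinase-Glo Plus luminescence after the enzyme reacted 45 min at room temperature with 130 uM ADP (final) and substrate. Test compounds were added before ADP at multiple concentrations.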
RE007 growth inh = less growth of the S. pombe RE007 Vpr strain; S. pombe RE007 Vpr strain, BacTiter-Glo ATP luminescence, 24 h; Potency, µM (titrated, usually from 92.2 µM), for inactives: at the highest dose activity change, negative = less growth, actives largely listed as inhibitors; 360,000 tested, 0.21% active; AID 651644; active = well fitted falling curve with a large enough effect; inconclusive = small, poorly fitted or top-dose-only effect; inactive = no such curve, though single readings can be large or run the other way; note: potency is the fitted concentration of half-maximal effect; nearly all actives have a fitted effect of over 50% in size
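Fission yeast strain RE007, carrying one chromosomally integrated HIV-1 vpr copy, was seeded at OD 0.01 in PMG+AL medium with 23 nL pinned compound. After 24 h at 30 °C and 99% humidity, viability was read by BacTiter-Glo luminescence.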
* hit, by the source's call; [ ] = remark or other dose. This is a sample that favours compounds with a hit; in the whole collection about 7.7% have one here. Unless noted, calls come from the whole dose curve; as a rule, active = well fitted curve in the direction sought with a large enough effect; inconclusive = small, poorly fitted or top-dose-only effect, or another doubt; inactive = no such curve, though single readings can be large; an effect the other way counts as inactive or inconclusive. % is set by controls: 0 for no effect and ±100 for the full control effect.

How did Cc1ccc(-c2csc3nc4ccc(C(=O)NCCO)cc4c(=O)n23)cc1 do in these assays?
Sm TGR block: 5%; FMDV antiviral: -19%; HCMV inh: -90*; Giardia FBPA inh: -1%; TbPYK inhibitor: 1%; RE007 growth inh: -4%

What do the screens show for `COCC(=O)N1[C@H](CO)[C@@H]2c3ccccc3N(C(=O)c3ccccc3F)C[C@@H]21`?
HCMV inh: -12

Results for COc1ccc(C(C)=NNC(=O)c2cccc(S(=O)(=O)N3CCCC3)c2)cc1 ?
FMDV antiviral: inconclusive; HCMV inh: 53; TbPYK inhibitor: 0%; RE007 growth inh: -6%

What do the screens show for `Cc1nn(-c2ccccc2)c(N2CCCC2)c1/C=N/NC(=O)c1cc(-c2ccccc2)nc2ccccc12`?
Sm TGR block: 8%; FMDV antiviral: inconclusive; HCMV inh: 9; Giardia FBPA inh: 0%; TbPYK inhibitor: -5%; RE007 growth inh: 1%

Results for COc1ccc(-c2noc(CN3CCCC(OCc4ccccn4)C3)n2)cc1 (stereo not given) ?
Sm TGR block: 35µM*; FMDV antiviral: inconclusive; HCMV inh: 0; Giardia FBPA inh: -12%; TbPYK inhibitor: -10%; RE007 growth inh: -10%

Results for Cc1ccc(NC(=O)c2cnc(N3CCN(c4ccccn4)CC3)c3ccccc23)c(Br)c1 ?
Sm TGR block: 10%; FMDV antiviral: 6.3µM*; HCMV inh: -70*; Giardia FBPA inh: -2%; TbPYK inhibitor: 1%; RE007 growth inh: 7%

Results for Cc1ccc2[nH]c(=O)c3cc(C(=O)N(C)c4ccc(C)c(C)c4)sc3c2c1 ?
Sm TGR block: -4%; FMDV antiviral: inconclusive; HCMV inh: -61*; Giardia FBPA inh: 4%; TbPYK inhibitor: 0%; RE007 growth inh: -1%

Results for O=C1NCCN(Cc2ccoc2)C1CC(=O)N(Cc1ccccc1)CC1CCC1 (stereo not given) ?
Sm TGR block: 10µM*; FMDV antiviral: 1%; HCMV inh: -27; Giardia FBPA inh: -4%; TbPYK inhibitor: -7%; RE007 growth inh: 2%

What do the screens show for `COc1cccc(CNC(=O)CCNS(=O)(=O)c2ccc3c(c2)CCCC(=O)N3)c1`?
Sm TGR block: 3%; FMDV antiviral: 0%; HCMV inh: 5; TbPYK inhibitor: 1%

Results for O=C1NCCCc2c1oc1ccc(O)cc21 ?
Sm TGR block: 9%; FMDV antiviral: 52%; HCMV inh: -63*; Giardia FBPA inh: 0%[12.9 µM]; TbPYK inhibitor: -1%; RE007 growth inh: 1%

How did Cc1ccc(CSC2=Nc3ccccc3C3=NC(CCC(=O)NCCc4ccccc4)C(=O)N23)cc1 (stereo not given) do in these assays?
Sm TGR block: -2%; FMDV antiviral: inconclusive; HCMV inh: -90*; TbPYK inhibitor: -1%

How did N#CCCN(C(=O)COC(=O)CCC(=O)c1ccc(F)cc1)c1ccccc1 do in these assays?
Sm TGR block: 40µM*; FMDV antiviral: -1%; HCMV inh: 0; TbPYK inhibitor: 0%; RE007 growth inh: 23%

How did Oc1cc2c(cc1CN1CCN(c3ccccc3F)CC1)OCO2 do in these assays?
Sm TGR block: 1µM*; FMDV antiviral: 3%; HCMV inh: 18; Giardia FBPA inh: 0%; TbPYK inhibitor: 4%; RE007 growth inh: -13%

Results for O=C(CCC1CCCN(C(=O)c2ccc3cc[nH]c3c2)C1)N1CCN(c2ccccn2)CC1 (stereo not given) ?
FMDV antiviral: inconclusive; HCMV inh: inconclusive; Giardia FBPA inh: 1%; TbPYK inhibitor: inconclusive; RE007 growth inh: -12%

What do the screens show for `COc1ccc(NC(=O)CCc2c(C)nc3c(c2C)c(=O)n(C)c(=O)n3C)c(OC)c1`?
Sm TGR block: 7%; FMDV antiviral: inconclusive; HCMV inh: -76*; TbPYK inhibitor: 1%

What do the screens show for `O=C(Nc1ccccc1N1CCCC1)c1cc(S(=O)(=O)N2CCOCC2)ccc1Cl`?
Sm TGR block: 4%; FMDV antiviral: -26%; HCMV inh: inconclusive; TbPYK inhibitor: 3%; RE007 growth inh: 21%

How did O=C(CN1CCN(c2ccccc2F)CC1)Nc1nnc(C(F)(F)F)s1 do in these assays?
Sm TGR block: 34%; FMDV antiviral: 1%; HCMV inh: -11; Giardia FBPA inh: -2%; TbPYK inhibitor: 3%; RE007 growth inh: 4%

What do the screens show for `CC(C)c1nn2c(=O)cc(COC(=O)CNC(=O)c3ccccc3)nc2s1`?
Sm TGR block: -4%; FMDV antiviral: -8%; HCMV inh: 14; TbPYK inhibitor: -1%

What do the screens show for `CCN1CC2=C(OC(N)=C(C#N)C2c2cccs2)/C(=C/c2cccs2)C1` (stereo not given)?
Sm TGR block: 35µM*; FMDV antiviral: 28µM*; HCMV inh: 2; Giardia FBPA inh: inconclusive; TbPYK inhibitor: -9%; RE007 growth inh: -7%

Results for Cc1ccc(OCC(=O)N/N=C/C=C/c2ccco2)cc1 ?
Sm TGR block: inconclusive; FMDV antiviral: 11%; HCMV inh: 25; Giardia FBPA inh: -12%; TbPYK inhibitor: 4%; RE007 growth inh: -12%

Results for COC(=O)[C@@H]1CC[C@H](C)[C@@H](c2ccc(C)cc2)N1C(=O)c1ccc(/C=N\O[C@@H](C)CN2CCCc3nc(C)c(C)cc32)cc1 ?
Giardia FBPA inh: -2%[12.9 µM]

How did CCCn1c(SCC(=O)NC(=O)NCc2ccco2)n[nH]c1=O do in these assays?
Sm TGR block: 40µM*; Giardia FBPA inh: -15%

Results for COc1cccc(-c2cc(C(=O)Nc3c(C)n(C)n(-c4ccccc4)c3=O)no2)c1 ?
Sm TGR block: -15%; FMDV antiviral: -18%; HCMV inh: -108*; Giardia FBPA inh: 3%; TbPYK inhibitor: 2%; RE007 growth inh: -2%

Results for O=[N+]([O-])c1ccc(Sc2cccc3cccnc23)c2cccnc12 ?
Sm TGR block: 1%; FMDV antiviral: inconclusive; HCMV inh: -101*; Giardia FBPA inh: inconclusive; TbPYK inhibitor: 0%; RE007 growth inh: -17%

What do the screens show for `O=C(/C=C/c1cccs1)Nc1ccc(Br)cn1`?
Sm TGR block: -3%; FMDV antiviral: 41%; HCMV inh: -66*; Giardia FBPA inh: 2%; TbPYK inhibitor: 3%; RE007 growth inh: 2%

What do the screens show for `CCN(CC)S(=O)(=O)c1ccc2oc(C(=O)N(C)Cc3ccccc3)c(C)c2c1`?
Sm TGR block: 1%; FMDV antiviral: -14%; HCMV inh: -19; TbPYK inhibitor: 1%

What do the screens show for `Cc1ccc(NC(=O)CCn2c(=O)c3cccn3c3ccccc32)c(Cl)c1`?
Sm TGR block: -14%; FMDV antiviral: -11%; HCMV inh: 2; TbPYK inhibitor: 1%

Results for O=C(Nc1ccc(OC(F)F)cc1)Nc1cccc(C(F)(F)F)c1 ?
Sm TGR block: 12%; FMDV antiviral: 0%; HCMV inh: -80*; Giardia FBPA inh: -9%; TbPYK inhibitor: 5%; RE007 growth inh: -16%

How did COc1ccc(N(C(=O)Cc2cccs2)C(C(=O)NC2CCCC2)c2ccncc2)cc1 (stereo not given) do in these assays?
Sm TGR block: -10%; FMDV antiviral: 64%; HCMV inh: 47; TbPYK inhibitor: -3%; RE007 growth inh: -5%

How did Cc1ccc(C)c(N2CCN(CCCNC(=O)c3ccc4nc(N5CCCCC5)sc4c3)CC2)c1 do in these assays?
Sm TGR block: -2%; FMDV antiviral: -53%; HCMV inh: 98; TbPYK inhibitor: -4%

How did c1ccc2c(CCNc3ncnc4nc[nH]c34)cccc2c1 do in these assays?
Sm TGR block: 0%; FMDV antiviral: 32µM*; HCMV inh: -35; Giardia FBPA inh: -4%; TbPYK inhibitor: 4%; RE007 growth inh: 7%
